Assay results taken from PubChem BioAssay (Tox21).
Values joined by “and” are separate entries in the source; they are usually repeats but may differ in a detail not shown here. Equal entries are not always repeated. Inconclusive results are not listed. Where a call stands in place of a potency, no number is given. Where a structure was tested more than once in an assay, its records may differ in their call. Active and inactive are the calls of the source. Calls follow the shape of the full dose curve.

Assay: p53 small molecule agonists, cell-based qHTS assay with human liver microsomes: qHTS cell viability counter screen (AID 1963579); also: nearly all actives have a fitted effect of over 45% in size
Conditions: p53RE-bla HCT-116 viability, ATP luminescence, 16 h, HLM; series mostly up to 66 µM; activity change, negative = cytotoxicity: at the top concentration
Text: National Center for Advancing Translational Sciences [NCATS]
Division of Preclinical Innovation [DPI]
U.S. Environmental Protection Agency [EPA]
National Institutes of Environmental Health Sciences [NIEHS]
National Toxicology Program [NTP]
U.S. Food and Drug Administration [FDA]
p53, a tumor suppressor protein, is activated following cellular insult, including DNA damage and other cellular stresses. The activation of p53 regulates cell fate by inducing DNA repair, cell cycle arrest, apoptosis, or cellular senescence. The activation of p53, therefore, is a good indicator of DNA damage and other cellular stresses. […] The activation of the reporter gene under culture conditions can be detected by fluorescence intensity. This cell line was used to screen the Tox21 10K compound library in the condition of presence of human liver microsomes and to identify agonists that activate the p53 signaling pathway after in vitro metabolic activation (Ooka et al., Archive of Toxicology 96:1975-1987, 2022).
Tox21 Assay Protocol Summary:
The p53RE-bla cells were dispensed at 4,000cells/3ul/well in 1536-well black-clear bottom plates. After the assay plates were incubated at 37 C, 5% CO2 incubator for 5 hours, 23 nL of compounds dissolved in DMSO, positive controls or DMSO only was transferred to the assay plate. Following compound addition, 3 uL of human liver microsomes (XenoTech, Kansas City, KS) at final concentration of 0.5 mg/mL and 1uL of B-Nicotinamide adenine dinucleotide 2'-phosphate (NADPH) at final concentration of 0.5 mg/mL were transferred to the assay plate. The plates were incubated at 37 C for 16 hours. 1 uL of LiveBLAzer detection mixture was added to each well and the plates were incubated at room temperature in the dark for 2 h. Fluorescence intensity at 460 and 530 nm emission and 405 nm excitation were measured by an Envision plate reader. For cell viability readout that measures cytotoxicity, 4 ul/well of CellTiter-Glo reagent was added into the assay plates using a Flying Reagent Dispenser. After 30 min incubation at room temperature, the luminescence intensity in the plates was measured using a ViewLux plate reader.
Potency is read from the fitted curve at half-maximal effect.

Compound | Potency | activity change, negative = cytotoxicity
COc1cc(O)c(C(=O)c2ccccc2)cc1S(=O)(=O)O | inactive | –
COCCOCCOC | inactive | –
c1ccc2c(c1)ccc1cc3c(ccc4ccccc43)cc12 | inactive | –
CC1(C)S[C@@H]2[C@H](NC(=O)[C@H](N)c3ccccc3)C(=O)N2[C@H]1C(=O)O | – | 1.93% [at 30.3 µM] (inactive)
CC(C)(C#N)c1cc(Cn2cncn2)cc(C(C)(C)C#N)c1 | inactive | –
CCC(O)OC(O)CC (stereo not given) | inactive | –
CCCCCCCCCCCCc1ccccc1 | inactive | –
CCCCCCC(C)(C)S | inactive | –
O=C(O)CCC(=O)O | inactive | –
CN1CCC[C@H]1c1cccnc1 | inactive | –
CC(=O)c1ccc(S(=O)(=O)NC(=O)NC2CCCCC2)cc1 | inactive | –
Nc1ccc(S(=O)(=O)Nc2cnc3ccccc3n2)cc1 | – | 2.69% (inactive)
CC1=C(/C=C/C(C)=C/C=C/C(C)=C/C(=O)O)C(C)(C)CCC1 | inactive | –
CNC(=O)Oc1ccc2c(c1)[C@]1(C)CCN(C)[C@@H]1N2C | inactive | –
O=C(OCc1ccccc1)c1ccccc1O | inactive | –
O=Cc1ccccc1O | inactive | –
Cc1cnc(NC(=O)C2=C(O)c3ccccc3S(=O)(=O)N2C)s1 | inactive | –
CC(C)[C@@H]1CC[C@@H](C)C[C@H]1O | inactive | –
Cc1ccc(C)c(S(=O)(=O)O)c1 | inactive | –
CCCCCCCCCCCCCCCC[N+](C)(C)Cc1ccccc1 | 53 µM (active) and 33 µM (active) and inactive | –

Compound | Potency | activity change, negative = cytotoxicity
CC(=O)OCCC(C)C | inactive | –
O=c1[nH]cc(F)c(=O)[nH]1 | inactive | –
O=C(O)Cc1c[nH]c2ccccc12 | inactive | –
CCc1cccc2c3c([nH]c12)C(CC)(CC(=O)O)OCC3 (stereo not given) | inactive | –
CCCN(CCC)S(=O)(=O)c1ccc(C(=O)O)cc1 | inactive | –
c1ccncc1 | inactive | –
Cc1noc(NS(=O)(=O)c2ccc(N)cc2)c1C | inactive | –
OCCOCCOCCOCCO | inactive | –
Oc1ccccc1 | inactive | –
c1cc(-c2ccncc2)ccn1 | inactive | –
CCCCCCCCCCCCO | inactive | –
NS(=O)(=O)c1cc2c(cc1Cl)NCNS2(=O)=O | inactive | –
C#C[C@]1(O)CC[C@H]2[C@@H]3CCC4=Cc5oncc5C[C@]4(C)[C@H]3CC[C@@]21C | inactive | –
O=C1NC(=O)C(c2ccccc2)(c2ccccc2)N1 | inactive | –
CCN1CCCC1=O | inactive | –
O=C(Cl)c1cccc(C(=O)Cl)c1 | inactive | –
CCOc1ccc(NC(C)=O)cc1 | inactive | –
CCCCCCCCCCN | inactive | –
C/C=C/c1ccc(OC)cc1 | inactive | –
CCCCCC(=O)O | inactive | –
